Measured values published in PubChem BioAssay (NCI).
Several values for one entry are separate records, joined by “and”; a condition that tells them apart may be missing. Equal values may be shown once. The panel holds about 83,000 compounds, 20% with a hit somewhere; the sample as a whole holds those more often.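 Single-concentration screen, 48 h exposure, 96-well plates. Endpoint: percent growth. Below 10 = active.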 Activity calls are given as the source filed them.

The compounds below were run on MDA-MB-468 breast (assay: NCI-60 one-dose screen, 48 h (100 = growth as untreated, 0 = no growth, -100 = all killed)). Conditions: 10 µM unless noted.
For `CN(C)c1oc(C2OC2c2ccccc2)nc1C#N` (stereo not given), the growth was 90.3% (inactive). With `COc1ccc(/C=C(/C(=O)n2cnnn2)c2cc(OC)c(OC)c(OC)c2)cc1` the growth was 13.6% (inactive). In the case of `C[C@]12CC[C@@H]3c4ccc(OS(=O)(=O)O)cc4CC[C@H]3[C@@H]1CC[C@@H]2NS(=O)(=O)c1ccc(-c2ccccc2)cc1`, the growth is reported as 76.8% (inactive). For `Nc1cc(Br)c(-c2nn3c(CCC(=O)c4nc5ccccc5[nH]4)nnc3s2)c(Br)c1`, the growth was 91.8% (inactive). With `CC(C)(C)c1cc(/C=N/NC(=O)c2ccccc2NC(=O)c2cccs2)c(O)c(C(C)(C)C)c1` the growth was 25.3% (inactive). In the case of `O=[N+]([O-])c1ccc(Cl)c(-c2cc(CCCCO)on2)c1`, the growth is reported as 98.3% (inactive). In the case of `C/C(=C\CCc1ccoc1)CC/C=C(\C)CCCNc1ccc(F)cc1`, the growth is reported as 89.8% (inactive). In the case of `Nc1c(C(=O)c2ccccc2)sc2nc(-c3cccs3)cc(-c3cccs3)c12`, the growth is reported as 30.8% (inactive). In the case of `CCC(C)NC(=O)c1ccccc1C` (stereo not given), the growth is reported as 86.7% (inactive). For `COc1ccc(/C(C)=C(\c2ccc(OCCN3CCCCCC3)cc2)c2ccc(OC(=O)C3CCCCC3)cc2)cc1`, the growth was -74.5% (active). In the case of `COc1ccccc1NC(=O)c1cc2cc(Br)ccc2cc1O`, the growth is reported as -9.27% (active). In the case of `CC(=O)Nc1ccc(S(=O)(=O)n2ccc(-c3ccc4c(c3)CCC(C)(C)O4)n2)cc1`, the growth is reported as 24.9% (inactive). In the case of `O=C(Nc1ccc(Cl)c(Cl)c1)Nc1ccc(Cl)c(Cl)c1`, the growth is reported as -78.5% (active) and 10.4% (inactive). In the case of `CCCCCCCCN(CCCCCCCC)CCCCCCCCCN1CCCc2cc(OC)ccc21`, the growth is reported as 61.8% (inactive). With `COc1ccc(C(=O)NC(=O)Nc2ccc3c(c2)NC(=O)/C3=C\c2[nH]c(C)c(C(=O)O)c2C)c(F)c1` the growth was 12.3% (inactive). In the case of `CC/C=C\C/C=C\C[C@H](O)C/C=C1/C(=O)C=C[C@@H]1C/C=C\CCCC(=O)OC`, the growth is reported as -51.7% (active). For `CCNCCNc1cc(C2CCCC2)c(C#N)c2nc3ccccc3n12`, the growth was -25.5% (active). In the case of `O=C1NC(=O)/C(=C\c2ccncc2)N1`, the growth is reported as 102% (inactive). In the case of `COc1cc2c(c(OC)c1OC)CCc1cnoc1-2`, the growth is reported as 83.8% (inactive). For `CCOC(=O)C/C(=N\Nc1cc(=O)[nH]c2ccc(Cl)cc12)C(=O)OCC`, the growth was 98.6% (inactive). In the case of `FC(F)(F)c1cc(Nc2cccc(Oc3ccc(NC4=NCCN4)nc3)c2)ccc1Cl`, the growth is reported as -37.6% (active). With `O=C1c2c(O)ccc(O)c2C(=O)c2c(NCCNCCO)ccc(NCCNCCO)c21` the growth was -77.2% (active). For `CCCc1nc2ccccn2c1Nc1ccc(C(=O)NO)cc1`, the growth was 87.9% (inactive). For `Cc1cccc2c3c(sc12)C(c1ccc(Cl)cc1)c1c(nc(CC(=O)Nc2ccccc2)[nH]c1=O)O3` (stereo not given), the growth was 9.75% (active). With `Cc1cc(O)c(C2=NN(c3ccc(S(N)(=O)=O)cc3)C(c3ccc(Cl)cc3)C2)c(C)c1Cl` (stereo not given) the growth was 43.7% (inactive). For `C=CCn1c(C)nc2cc(Nc3nc(N4CCCC4)nc4nc[nH]c34)ccc21`, the growth was 51.1% (inactive). In the case of `N#Cc1cccc(CN2CCC3=C(C2)C(=O)N(Cc2ccc(Cl)cc2)C2=NCCN23)c1`, the growth is reported as -14.9% (active). With `COc1ccccc1Cn1cc2c(c1-c1ccccc1)CCc1cnoc1-2` the growth was 10.9% (inactive). With `N#Cc1c(-c2ccc(F)cc2)c(C#N)c2c(C#N)c(N)nn2c1N` the growth was 83.5% (inactive). In the case of `O=C(O)c1ccc(-n2c(=O)c3ccccc3c3ccccc3c2=O)cc1`, the growth is reported as 105% (inactive). With `CS(=O)(=O)Nc1cc(-c2ccc3ncc(C#N)c(NCc4ccccc4F)c3c2)cnc1Cl` the growth was -16.8% (active). In the case of `Nc1c(C(=O)O)[nH]c(=O)[nH]c1=O`, the growth is reported as 103% (inactive). In the case of `O=C(CSc1ccc2nnc(-c3cccc(F)c3)n2n1)Nc1ccc2c(c1)OCO2`, the growth is reported as 23% (inactive). In the case of `Cn1cc(-c2ccc(F)c(C(F)(F)F)c2)nc1C1CCN(c2ncnc3[nH]ncc23)CC1`, the growth is reported as 64.6% (inactive). `O=C1CCC(C(=O)N/N=C/c2ccc([N+](=O)[O-])cc2)N1` (stereo not given) was tested, and the growth was 110% (inactive). For `CCN(CC)CCOC(=O)c1ccc(N=Nc2ccc(O)c(OC)c2)cc1`, the growth was 94% (inactive). With `COc1cc2cn3c4ccc(O)cc4[nH]c(=O)c3c2cc1OC` the growth was -27.4% (active). In the case of `O=c1[nH]c(Cc2nc3ccccc3s2)nc2cc(Br)ccc12`, the growth is reported as 92.4% (inactive). `O=C(/C=C/c1cccc([N+](=O)[O-])c1)c1ccc(Nc2nc(N3CCCCC3)nc(N3CCCCC3)n2)cc1` was tested, and the growth was 121% (inactive). In the case of `Clc1ccc(Nc2scc3[n+]2CCC3)cc1`, the growth is reported as 86.3% (inactive).
